In PubChem BioAssay:
Values without a mark were called inactive. How the calls were made is not given here. Where a SMILES comes first, the peptide text is derived from it. The star is where a group is joined. Boc = CC(C)(C)OC(=O)*

Target: Pantothenate synthetase (Mycobacterium tuberculosis (strain ATCC 25618 / H37Rv)) (UniProt P9WIL5)
Test: Coupled enzyme confirmation of inhibitors against recombinant Mtb PanC (AID 375);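 further: 0% = full reaction with vehicle and 100% = no enzyme background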
Conditions: coupled enzyme assay; at 10 µM, hits give high values

Sequence of Pantothenate synthetase (Mycobacterium tuberculosis (strain ATCC 25618 / H37Rv)) (P9WIL5 whole entry, looked up): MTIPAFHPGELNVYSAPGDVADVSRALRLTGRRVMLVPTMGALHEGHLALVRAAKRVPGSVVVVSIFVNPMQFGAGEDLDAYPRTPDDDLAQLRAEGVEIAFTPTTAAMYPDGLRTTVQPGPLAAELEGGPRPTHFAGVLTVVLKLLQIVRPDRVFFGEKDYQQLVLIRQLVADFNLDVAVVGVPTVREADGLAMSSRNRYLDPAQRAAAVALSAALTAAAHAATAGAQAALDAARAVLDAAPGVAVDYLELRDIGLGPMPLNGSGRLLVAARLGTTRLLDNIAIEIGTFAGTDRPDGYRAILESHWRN

Compound	inhibition
O=S(=O)(Nc1cccc2ncccc12)c1cccs1	6%
CC(C)CC(NC(=O)OC(C)(C)C)C(=O)NC(C(=O)N1CCCC1C(N)=O)C(C)C (stereo not drawn) (Boc-Leu-Val-Pro-NH2; configuration not given here)	0%
Fc1c(F)c(F)c(CSc2nc3ccccc3[nH]2)c(F)c1F	3%
CC(CCc1ccccc1)NC(=O)C1CCN(S(=O)(=O)c2cnc[nH]2)CC1 (stereo not given)	4%
O=C(Nc1ccc(S(=O)(=O)N2CCc3ccccc32)cc1)c1ccc2c(c1)OCO2	0%
O=c1c2[nH]c3ccc(Cl)cc3c2ncn1Cc1ccccn1	0%
CCn1c(=O)c(=O)[nH]c2cc(C(=O)N3CCN(c4ccccc4F)CC3)ccc21	4%
COCCn1c(SCC(=O)Nc2ccc3c(c2)OCCO3)nc2c(c1=O)SC(C)C2 (stereo not given)	3%
CCOn1c(=O)c(=O)n(OCc2ccccc2)c2ccccc21	0%
O=C(Nc1nccs1)c1cccc(NC(=O)C2CC2)c1	6%
CC12CN3CCN(CC(C3)C1(O)CN1CCCCC1)C2 (stereo not given)	0%
COc1cc2c(C#N)c(N3CCOCC3)nc(N)c2c(N)n1	0%
Nc1ccc2cn[nH]c2c1	0%
CS(=O)(=O)N1CCN(c2ccccc2NC(=O)c2ccc(-c3ccc(Cl)cc3Cl)o2)CC1	7%
Cc1cc(=O)oc(C)c1C(=O)O	0%
Cc1ccccc1NC(=O)C1CCCN(S(=O)(=O)c2cccc3cccnc23)C1 (stereo not given)	0%
Cc1oc(C(=O)O)cc1CSCc1cc(C(=O)O)c(C)o1	2%
Cc1cccc(-n2c(Cc3cc(=O)[nH]c(=O)[nH]3)nnc2SCC(=O)NCc2ccco2)c1	4%
Cn1ccnc1C(O)c1ccco1 (stereo not given)	3%
CN1C(=O)C(CC(=O)N2CCN(C(c3ccccc3)c3ccccc3)CC2)N(C)C1=O (stereo not given)	0%

Compound	inhibition
Cc1[nH]nc2c1C(c1ccc(F)cc1)C1=C(CC(C)(C)CC1=O)N2 (stereo not given)	11%
CC(NC(=O)c1cc2c(=O)n(C)c3ccccc3c2n1C)c1ccc2c(c1)OCCO2 (stereo not given)	3%
CCOC(=O)C1=C(O)C(=O)N(c2ccc(S(N)(=O)=O)cc2)C1c1ccccc1 (stereo not given)	0%
COC(=O)CSC1=C(C#N)C(c2ccc(F)cc2)CC(=O)N1 (stereo not given)	0%
Cc1cccc(-n2c(SCc3cc(=O)n4ccsc4n3)nc3ccccc32)c1	0%
Cc1cc(NS(=O)(=O)c2ccc(N)cc2)no1	1%
COC(=O)C1=C(C)NC(=O)C1(Nc1ccc(Cl)cn1)C(F)(F)F (stereo not given)	0%
COc1ccc(N2CCN(c3ccc(NC(=O)C4CCCCC4)cc3C#N)CC2)cc1	0%
Cc1occc1C(=O)Nc1nnc(C2CCCCC2)s1	0%
COC(=O)Cc1[nH]nc2c1C(C1C=CCCC1)C(C#N)=C(N)O2 (stereo not given)	3%
COc1cccc(OCCSc2nnc3sc4ccccc4n23)c1	0%
CCC(=O)N1CCc2cc(OC)c(OC)cc2C1COc1ccc(C(=O)OC)cc1 (stereo not given)	9%
Cc1cc(C)n2nc[n+](C)c2n1	0%
CC(C)(C)C(=O)/C=C(\N)c1ccccn1	2%
O=c1ccc(S(=O)(=O)N2CCC(Cc3ccccc3)CC2)c[nH]1	0%
COCCN(CC(=O)NC1CCCCC1)C(=O)CSc1nc2ccccc2o1	0%
O=C(NCc1ccco1)c1ccccc1Nc1ccc(F)cc1	0%
Cc1cc2cc(CN(CCCN3CCOCC3)C(=O)NC3CCCCC3)c(=O)[nH]c2cc1C	2%
O=C(CCCN1C(=O)c2ccccc2C1=O)NCc1cccnc1	3%
CCOC(=O)c1c(C)[nH]c(C=Nc2ccccc2)c1O	0%
